Potency and affinity values are given separately. The source holds several records for some structures; these can differ, active in one and inactive in another. A number with no mark means an inactive call.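 The calls were made as follows: active = EC50 of 10 µM or lower; inactive = EC50 above 10 µM or not measured.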
Experiment: optical interference in Abeta FP readout, dose response, artefact control for IDE activator project, biochemical, fluorescence polarization (AID 588442)
Conditions: FP artifact counterscreen, fluorescein-Abeta, no enzyme activity

Structure (SMILES): C[n+]1c2cc(N)ccc2cc2ccc(N)cc21
- EC50: > 54.7 µM

Source: PubChem BioAssay AID588442 (The Scripps Research Institute Molecular Screening Center, 2011)
